# From PubChem BioAssay (EPA / NIEHS)
# Active and inactive are the calls of the source. The calls were made as follows: active = hit-call score of the fitted dose curve at least 0.9, where 1 is the maximum; inactive = score below 0.9.
# Tests used:
# [1] = Tanguay_ZF_120hpf_ANY: Oregon State University Tanguay Lab 120 Hour Post-fertilization zebrafish Assay for Any Mortality and Malformation (AID 2284404)
# Summary of the method: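 Dechorionated Tropical 5D wild-type embryos, one per well from 6 hpf, static exposure in sealed, dark plates at 28C until 120 hpf, 0.64% DMSO final. Brightfield scoring of mortality and malformations as binary presence/absence, pooling 13 morphology endpoints.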
# [2] = CCTE_Padilla_ZF_Score.Craniofacial: CCTE's 144 Hour Post-fertilization zebrafish Assay Score for Craniofacial Malformation, Padilla Lab (AID 2284405)
# Summary of the method: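 Wild-type zebrafish embryos (with chorions), one per well in 10% Hanks', were dosed at 6–8 hpf in sealed plates and kept at 26C. They were rinsed at 5 dpf. At 6 dpf two blinded assessors scored craniofacial malformations by brightfield stereomicroscopy.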
# [3] = CCTE_Padilla_ZF_Score.Edema: CCTE's 144 Hour Post-fertilization zebrafish Assay Score for Edema Malformation, Padilla Lab (AID 2284406)
# Summary of the method: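 Wild-type zebrafish embryos, one per well in Hanks' solution, dosed at 6-8 hpf, sealed and reared at 26C on a 14:10 h cycle; rinsed on 5 dpf. At 6 dpf, blinded assessors scored edema by stereomicroscopy.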
# [4] = CCTE_Padilla_ZF_Score.Spine: CCTE's 144 Hour Post-fertilization zebrafish Assay Score for Spine Malformation, Padilla Lab (AID 2284407)
# Summary of the method: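 Wild-type zebrafish embryos, one per well in Hanks' solution, dosed at 6–8 hpf in sealed plates at 26C, 14:10 h light:dark; rinsed at 5 dpf. Two blinded assessors scored spinal defects by stereomicroscopy at 6 dpf; fitted versus DMSO.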
# [5] = CCTE_Padilla_ZF_Score.Swim_bladder: CCTE's 144 Hour Post-fertilization zebrafish Assay Score for Swim Bladder Malformation, Padilla Lab (AID 2284408)
# Summary of the method: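 Wild-type zebrafish embryos, one per well in 10% Hanks', dosed at 6–8 hpf, sealed, reared at 26C and rinsed at 5 dpf. Blinded assessors scored uninflated swim bladder by stereomicroscopy at 6 dpf, relative to DMSO.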
# [6] = CCTE_Padilla_ZF_Score.Position: CCTE's 144 Hour Post-fertilization zebrafish Assay Score for Position, Padilla Lab (AID 2284409)
# Summary of the method: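 Wild-type zebrafish embryos (with chorions) exposed singly from 6–8 hpf in sealed wells of Hanks' solution at 26C, rinsed at 5 dpf. At 6 dpf, blinded assessors scored abnormal water-column position by brightfield stereomicroscopy, relative to DMSO.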
# [7] = CCTE_Padilla_ZF_Score.Living: CCTE's 144 Hour Post-fertilization zebrafish Assay Score for Viability, Padilla Lab (AID 2284410);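 also: larval death at 6 dpf judged by absent heartbeat or coagulation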
# Summary of the method: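 Wild-type zebrafish embryos were exposed singly from 6–8 hpf in sealed wells of Hanks' solution at 26C, then rinsed at 5 dpf. At 6 dpf, blinded assessors scored mortality (no heartbeat or coagulation) by stereomicroscopy, fitted against DMSO.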
# [8] = CCTE_Padilla_ZF_Score.General: CCTE's 144 Hour Post-fertilization zebrafish Assay Score for General Malformation, Padilla Lab (AID 2284411)
# Summary of the method: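 Wild-type zebrafish embryos were plated singly at 6-8 hpf in 10% Hanks' and exposed in sealed wells at 26C until rinsed on 5 dpf. At 6 dpf two blinded assessors scored mortality, hatching and malformations by stereomicroscopy; gain-of-signal versus DMSO.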
# [9] = CCTE_Padilla_ZF_Score.Tail: CCTE's 144 Hour Post-fertilization zebrafish Assay Score for Tail Malformation, Padilla Lab (AID 2284414)
# Summary of the method: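 Wild-type zebrafish embryos, one per well in 200 uL 10% Hanks', dosed at 6-8 hpf, sealed, and kept at 26 C on a 14:10 h light cycle. Chemical was rinsed out at 5 dpf. Blinded brightfield scoring of tail defects followed at 6 dpf.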
# [10] = CCTE_Padilla_ZF_Score.Blood_pooling: CCTE's 144 Hour Post-fertilization zebrafish Assay Score for Blood Pooling, Padilla Lab (AID 2284415)
# Summary of the method: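 Wild-type outbred zebrafish embryos, one per well in 10% Hanks', exposed from 6–8 hpf in sealed plates at 26C on 14:10 h light:dark, rinsed at 5 dpf. Blinded stereomicroscope scoring of blood pooling at 6 dpf; gain-of-signal versus DMSO.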
# [11] = CCTE_Padilla_ZF_Score.Any: CCTE's 144 Hour Post-fertilization zebrafish Assay Score for Any Mortality or Malformation, Padilla Lab (AID 2284416)
# Summary of the method: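 Wild-type zebrafish embryos with chorions, one per well in 10% Hanks' from 6–8 hpf, dosed in sealed plates at 26 C, 14:10 h light:dark; rinsed at 5 dpf; blinded scoring at 6 dpf for death or malformation, versus DMSO.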
# TTR (gene 7276) = test: CCTE_GLTED_hTTR_0.125uM: CCTE's human Transthyretin (hTTR) Inhibition Assay, with 0.125uM TTR, Great Lakes Toxicology and Ecology Division (GLTED) Lab (AID 2284431);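 also: hits lower the fluorescence signal relative to DMSO baseline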
# Summary of the method: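 TTR 0.125uM + test chemical, 2 h; ANSA probe displacement; ex 380/em 475 fluorescence; signal loss vs DMSO control.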
# [12] = system: SRY-box transcription factor 17 (SOX17) Protein Expression, Deisenroth Lab, SOX17 (gene 64321); test: CCTE_Deisenroth_DEVTOX-GLR_Endo_SOX17: CCTE's DevTox GLR-Endo Assay Evaluation of SRY-box transcription factor 17 (SOX17) Protein Expression, Deisenroth Lab (AID 2284413)
# Summary of the method: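 Seed RUES2-GLR cells 24 h; start endoderm differentiation; dose at 0 and 24 h (1 nM - 200 uM, 10 points); fix at 48 h, stain nuclei, image 5 fields/well; compute SOX17+/total cells vs 0.2% DMSO.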
# [13] = system: Brachyury (BRA) Protein Expression, TBXT (gene 6862); test: CCTE_Deisenroth_DEVTOX-GLR_Endo_BRA: CCTE's DevTox GLR-Endo Assay Evaluation of Brachyury (BRA) Protein Expression, Deisenroth Lab (AID 2284417)
# Summary of the method: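 Percent BRA+ (mesoderm) RUES2-GLR cells after 48 h differentiation with two exposures, 1 nM - 200 uM; 0.2% DMSO control subtracted.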
# [14] = CCTE_Deisenroth_DEVTOX-GLR_Endo_CellCount: Viability Assessment in CCTE's DevTox GLR-Endo Assay, Deisenroth Lab (AID 2284420)
# Summary of the method: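 Nuclei counted by fluorescence microscopy as a surrogate for cell number, expressed as percent change relative to 0.2% DMSO control. Human RUES2-GLR cells, 48 h differentiation, dosed twice; 1 nM - 200 uM series.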
# [15] = system: SRY-box transcription factor 2 (SOX2) Protein Expression, Deisenroth Lab, SOX2 (gene 6657); test: CCTE_Deisenroth_DEVTOX-GLR_Pluri_SOX2: CCTE's DevTox GLR-Pluri Assay Evaluation of SRY-box transcription factor 2 (SOX2) Protein Expression, Deisenroth Lab (AID 2284428)
# Summary of the method: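 RUES2-GLR (human pluripotent), 48 h post-dosing, 2 exposures q24h, 1 nM–200 uM 10-pt. Fixed, nuclear dye, high-content imaging 5 fields/well. Endpoint: % SOX2+ cells (SOX2+/total count) vs 0.2% DMSO; n≥4.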
# [16] = CCTE_Deisenroth_DEVTOX-GLR_Pluri_CellCount: Viability Assessment in CCTE's DevTox GLR-Pluri Assay Evaluation of Total Cell Counts, Deisenroth Lab (AID 2284430)
# Summary of the method: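 RUES2-GLR human pluripotent cells, seeded 24 h, then differentiated 48 h with two chemical exposures 24 h apart; 10-point series 1 nM - 200 uM. Fixed, nuclear-stained, imaged (5 fields/well); nuclei count as % change vs 0.2% DMSO.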
compound,measurement,setting,value
O=C(O)C(F)(F)C(F)(F)C(F)(F)C(F)(F)C(=O)O,outcome,[1],inactive
same,outcome,[2],inactive
same,outcome,[3],inactive
same,outcome,[4],inactive
same,outcome,[5],inactive
same,outcome,[6],inactive
same,outcome,[7],inactive
same,outcome,[8],inactive
same,outcome,[9],inactive
same,outcome,[10],inactive
same,outcome,[11],inactive
Cc1ccc(C)c(OCCCC(C)(C)C(=O)O)c1,AC50,TTR (gene 7276),0.499 µM (active)
CC1(C)[C@@H]2CC[C@@]1(C)C(=O)C2,outcome,[12],inactive
same,outcome,[13],inactive
same,outcome,[14],inactive
same,outcome,[15],inactive
same,outcome,[16],inactive
C=CC(=O)OCCCCCCOC(=O)C=C,outcome,[8],inactive
CCCCCCOC(=O)CCCCC(=O)OCCCCCC,outcome,[8],inactive
c1ccc2sc(SSN3CCOCC3)nc2c1,outcome,[8],inactive
O=C(OCCc1ccccc1)c1ccccc1,AC50,TTR (gene 7276),20.9 µM (active)
CCCCCC[C@@H](O)C/C=C\CCCCCCCC(=O)OCC(O)CO (stereo partly drawn),AC50,TTR (gene 7276),13.5 µM (active)
CCCCCCCOC(=O)c1ccc(O)cc1,AC50,TTR (gene 7276),1.42 µM (active)
CCCCCCCO,outcome,[8],inactive
CC1=NN(c2ccc(S(=O)(=O)O)cc2)C(=O)C1N=Nc1ccccc1 (stereo not drawn),AC50,TTR (gene 7276),5.69 µM (active)
C=CC(=O)OCCCCCCCC(C)C,outcome,[8],inactive
COc1ccc(C(=O)c2ccccc2)c(O)c1,AC50,[8],7.03 µM (active)
same,AC50,TTR (gene 7276),6.35 µM (active)
CCCCCCCCCCCCc1ccc(O)cc1,AC50,TTR (gene 7276),1.62 µM (active)
CCCCCCCCCCCC(=O)N(C)CC(=O)O,AC50,TTR (gene 7276),21.4 µM (active)
CCCCCCOc1ccc(N)cc1,AC50,TTR (gene 7276),21.2 µM (active)
Oc1ccccc1Cc1ccccc1O,AC50,TTR (gene 7276),3.62 µM (active)
O=C(Oc1ccccc1)c1ccccc1O,AC50,TTR (gene 7276),4.91 µM (active)
C[N+](C)(C)CCCNS(=O)(=O)C(F)(F)C(F)(F)C(F)(F)C(F)(F)C(F)(F)C(F)(F)C(F)(F)C(F)(F)F,AC50,[1],80 µM (active)
same,outcome,[2],inactive
same,outcome,[3],inactive
same,outcome,[4],inactive
same,outcome,[5],inactive
same,outcome,[6],inactive
same,AC50,[7],50.1 µM (active)
same,outcome,[8],inactive
same,outcome,[9],inactive
same,outcome,[10],inactive
same,AC50,[11],26.2 µM (active)
C=CC(=O)NC(C)(C)C,outcome,[8],inactive
O=S(=O)(O)c1ccc(N=Nc2c(O)ccc3ccccc23)cc1,AC50,TTR (gene 7276),0.258 µM (active)
c1ccc2c(c1)[nH]c1ccccc12,outcome,[8],inactive
CC(C)(c1ccccc1)c1ccc(Nc2ccc(C(C)(C)c3ccccc3)cc2)cc1,AC50,TTR (gene 7276),20.2 µM (active)
O=C(OCc1ccccc1)c1ccc(O)cc1,AC50,TTR (gene 7276),0.322 µM (active)
Oc1ccc(-c2ccccc2)c(Cl)c1,AC50,TTR (gene 7276),0.0353 µM (active)
COc1ccc(-c2coc3cc(O)cc(O)c3c2=O)cc1,AC50,TTR (gene 7276),0.335 µM (active)
CCCCCCC=O,outcome,[8],inactive
C=CCCCCCCCCC=O,outcome,[8],inactive
